Results taken from PubChem BioAssay (NCATS).
Inconclusive results are not listed. Entries that show only a call come without a potency. A number with no mark means an inactive call. Active and inactive are the calls of the source. Calls come from the whole dose curve; as a rule, active = well fitted curve in the direction sought with a large enough effect; inconclusive = small, poorly fitted or top-dose-only effect, or another doubt; inactive = no such curve, though single readings can be large; an effect the other way counts as inactive or inconclusive.

How the values were obtained:
[1] = qHTS of pediatric cancer cell lines to identify multiple opportunities for drug repurposing: Primary screen for SK-N-MC cells (AID 1347093); note: potency is the fitted concentration of half-maximal effect; for activity change, negative = cytotoxic: series mostly up to about 46 µM
Outline: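 Metabolically active cells were quantified by ATP-dependent luminescence (CellTiter-Glo, 15 min at room temperature) following 48 h treatment. Cells had been plated at 500-1,000 per well and settled for 5 h beforehand.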

[2] = qHTS of pediatric cancer cell lines to identify multiple opportunities for drug repurposing: Primary screen for BT-37 cells (AID 1347094); note: potency is the fitted concentration of half-maximal effect; for activity change, negative = cytotoxic: series mostly up to about 57 µM
Outline: (§1)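 ATP-based luminescence (CellTiter-Glo) quantifies viability after a 48-hour exposure. Compounds are dosed across 8 or 11 final concentrations; DMSO and 2.3 µM bortezomib serve as controls.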

[3] = qHTS of pediatric cancer cell lines to identify multiple opportunities for drug repurposing: Primary screen for NB-EBc1 cells (AID 1347095)
Outline: as §1

[4] = qHTS of pediatric cancer cell lines to identify multiple opportunities for drug repurposing: Primary screen for SK-N-SH cells (AID 1347098); note: nearly all actives have a fitted effect of over 65% in size; note: potency is the fitted concentration of half-maximal effect;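 for activity change, negative = cytotoxic: DMSO served as neutral control and bortezomib at 2.3 µM as positive control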
Outline: (§2)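 Cells (500-1,000/well) rested 5 h, then received compounds for 48 h; metabolically active cells were measured by CellTiter-Glo luminescence. Final concentrations spanned up to 46 µM (MIPE, 11-point) or 0.59 nM-46 µM (NPC, 8-point) in primary screens, 11-point in follow-ups.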

[5] = qHTS of pediatric cancer cell lines to identify multiple opportunities for drug repurposing: Primary screen for NB1643 cells (AID 1347099); note: nearly all actives have a fitted effect of over 50% in size; note: potency is the fitted concentration of half-maximal effect
Outline: as §1

[6] = qHTS of pediatric cancer cell lines to identify multiple opportunities for drug repurposing: Primary screen for LAN-5 cells (AID 1347100)
Outline: (§3)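 Viability after 48 h compound treatment at 37C, 500-1,000 cells/well, read as ATP luminescence with CellTiter-Glo. Primary screens used 11-point (MIPE, 0.78 nM-46 µM) or 8-point (NPC, 0.59 nM-46 µM) final concentrations; follow-up screens used 11-point dilutions.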

[7] = qHTS of pediatric cancer cell lines to identify multiple opportunities for drug repurposing: Primary screen for Rh18 cells (AID 1347102); note: nearly all actives have a fitted effect of over 65% in size; note: potency is the fitted concentration of half-maximal effect
Outline: as §3

[8] = qHTS of pediatric cancer cell lines to identify multiple opportunities for drug repurposing: Primary screen for BT-12 cells (AID 1347101); note: nearly all actives have a fitted effect of over 25% in size; note: potency is the fitted concentration of half-maximal effect
Outline: as §2

[9] = qHTS of pediatric cancer cell lines to identify multiple opportunities for drug repurposing: Primary screen for Saos-2 cells (AID 1347097); note: nearly all actives have a fitted effect of over 40% in size
Outline: as §1

[10] = qHTS of pediatric cancer cell lines to identify multiple opportunities for drug repurposing: Primary screen for U-2 OS cells (AID 1347096); note: nearly all actives have a fitted effect of over 50% in size
Outline: as §3

CCCCOC(=O)c1ccc(O)cc1
Potency [1]: inactive | Potency [2]: inactive | Potency [3]: inactive | Potency [4]: inactive | Potency [5]: inactive | Potency [6]: inactive | Potency [7]: inactive

CCCCCCCCCCCCOS(=O)(=O)O
Potency [1]: inactive | Potency [2]: inactive | Potency [3]: inactive | Potency [4]: inactive | Potency [5]: inactive | Potency [6]: inactive | Potency [8]: inactive | Potency [7]: inactive

N[C@@H](CSSC[C@H](N)C(=O)O)C(=O)O
activity change, negative = cytotoxic [1]: -7.24% [at 0.597 µM] | activity change, negative = cytotoxic [2]: 3.9% [at 0.745 µM] | activity change, negative = cytotoxic [3]: -0.714% [at 0.597 µM] | activity change, negative = cytotoxic [9]: -6.38% [at 0.597 µM] | activity change, negative = cytotoxic [5]: -5.83% [at 0.597 µM] | activity change, negative = cytotoxic [8]: 5.67% [at 0.745 µM] | activity change, negative = cytotoxic [7]: 0.304% [at 0.597 µM]

CCN(CC)CCNC(C(=O)OCCC(C)C)c1ccccc1 (stereo not drawn)
Potency [1]: inactive | Potency [2]: inactive | Potency [3]: inactive | Potency [4]: inactive | Potency [5]: inactive | Potency [6]: inactive | Potency [8]: inactive

O=C1NC(=O)[C@@]2(CCOc3ccc(F)cc32)N1
Potency [1]: inactive | Potency [2]: inactive | Potency [3]: inactive | Potency [9]: inactive | Potency [4]: inactive | Potency [5]: inactive | Potency [6]: inactive | Potency [8]: inactive | Potency [7]: inactive

NS(=O)(=O)c1cc2c(cc1Cl)NC(CSCc1ccccc1)=NS2(=O)=O
Potency [1]: inactive | Potency [2]: inactive | Potency [3]: inactive | Potency [5]: inactive | Potency [6]: inactive | Potency [8]: inactive | Potency [7]: inactive

CC(C(O)c1ccc(O)cc1)N1CCC(Cc2ccccc2)CC1 (stereo not drawn)
Potency [1]: inactive | Potency [3]: inactive | Potency [10]: inactive | Potency [9]: inactive | Potency [5]: inactive | Potency [8]: inactive | Potency [7]: inactive

CC(CN(C)C)CN1c2ccccc2CCc2ccccc21 (stereo not drawn)
Potency [1]: inactive | Potency [3]: inactive | Potency [10]: inactive | Potency [5]: inactive | Potency [6]: inactive

O=C(O)CN1C(=O)c2cccc3cccc(c23)C1=O
Potency [1]: inactive | Potency [3]: inactive | Potency [10]: inactive | Potency [4]: inactive | Potency [5]: inactive | Potency [6]: inactive | Potency [8]: 0.001 µM (active)

CC[N+](CC)(CC)CCOc1ccc(/C=C/c2ccccc2)cc1
Potency [1]: 5.96 µM (active) | Potency [2]: 15.5 µM (active) | Potency [5]: 13.3 µM (active) | Potency [8]: 3.47 µM (active) | Potency [7]: 7.5 µM (active)

CCCn1cnc2c1c(=O)n(CCCCC(C)=O)c(=O)n2C
Potency [1]: inactive | Potency [2]: inactive | Potency [3]: inactive | Potency [4]: inactive | Potency [5]: inactive | Potency [6]: inactive | Potency [8]: inactive

Nc1nc2c(ncn2CCC(CO)CO)c(=O)[nH]1
Potency [1]: inactive | Potency [2]: inactive | Potency [3]: inactive | Potency [5]: inactive | Potency [6]: inactive | Potency [8]: inactive | Potency [7]: inactive

COc1cc(C(=O)N2CCOCC2)cc(OC)c1OC
Potency [1]: inactive | Potency [2]: inactive | Potency [3]: inactive | Potency [9]: inactive | Potency [4]: inactive | Potency [5]: inactive | Potency [8]: inactive

O=c1cc[nH]c(=S)[nH]1
Potency [1]: 2.66 µM (active) | Potency [2]: inactive | Potency [3]: inactive | Potency [9]: inactive | Potency [4]: inactive | Potency [5]: 0.001 µM (active) | Potency [6]: inactive | Potency [8]: inactive | Potency [7]: inactive

C/C(=C(\CCOP(=O)(O)O)SC(=O)c1ccccc1)N(C=O)Cc1cnc(C)nc1N
activity change, negative = cytotoxic [1]: -16.7% [at 4.84 µM] | activity change, negative = cytotoxic [2]: 17.3% [at 6.03 µM] | activity change, negative = cytotoxic [3]: 16.5% [at 4.84 µM] | activity change, negative = cytotoxic [9]: -7.29% [at 4.84 µM] | activity change, negative = cytotoxic [4]: -2.92% [at 6 µM] | activity change, negative = cytotoxic [5]: 16.8% [at 4.84 µM] | activity change, negative = cytotoxic [8]: 9.87% [at 6.03 µM] | activity change, negative = cytotoxic [7]: 28.8% [at 4.84 µM]

O=C1O[C@H]([C@@H](O)CO)C(O)=C1O
Potency [1]: inactive | Potency [2]: inactive | Potency [3]: inactive | Potency [4]: inactive | Potency [5]: inactive | Potency [6]: inactive | Potency [8]: inactive

CC(C)C(=O)c1c(C(C)C)nn2ccccc12
Potency [1]: inactive | Potency [2]: inactive | Potency [3]: inactive | Potency [9]: inactive | Potency [4]: inactive | Potency [5]: inactive | Potency [6]: inactive | Potency [8]: inactive

COc1ccc2cc1Oc1ccc(cc1)C[C@H]1c3c(cc4c(c3Oc3cc5c(cc3OC)CCN(C)[C@@H]5C2)OCO4)CCN1C
Potency [1]: 15 µM (active) | Potency [2]: 17.4 µM (active) | Potency [4]: 12.2 µM (active) | Potency [5]: inactive | Potency [8]: 24.6 µM (active)

COc1cc2[nH]c(=O)[nH]c(=O)c2cc1OC
Potency [1]: inactive | Potency [2]: inactive | Potency [3]: inactive | Potency [9]: inactive | Potency [4]: inactive | Potency [5]: inactive | Potency [6]: inactive | Potency [8]: inactive | Potency [7]: inactive

CC1=C(CC(=O)O)c2cc(F)ccc2/C1=C\c1ccc(S(C)=O)cc1 (stereo not drawn)
Potency [1]: inactive | Potency [2]: inactive | Potency [3]: inactive | Potency [4]: inactive | Potency [5]: inactive | Potency [6]: inactive | Potency [8]: inactive | Potency [7]: inactive

C=Cc1c(C)c2cc3[nH]c(cc4nc(cc5nc(cc1[nH]2)C(C)=C5CCC(=O)O)C(CCC(=O)O)=C4C)c(C)c3C=C
Potency [1]: inactive | Potency [2]: inactive | Potency [3]: inactive | Potency [9]: inactive | Potency [4]: inactive | Potency [5]: inactive | Potency [6]: inactive | Potency [8]: inactive

NC(=O)c1ncn([C@@H]2O[C@H](CO)[C@@H](O)[C@H]2O)n1
Potency [1]: inactive | Potency [2]: inactive | Potency [10]: inactive | Potency [9]: inactive | Potency [4]: inactive | Potency [5]: inactive | Potency [8]: inactive | Potency [7]: inactive

C[C@]12C[C@H](O)[C@H]3[C@@H](CCC4=CC(=O)CC[C@@]43C)[C@@H]1CC[C@@H]2C(=O)CO
Potency [1]: inactive | Potency [2]: inactive | Potency [3]: inactive | Potency [4]: inactive | Potency [5]: inactive | Potency [6]: inactive | Potency [8]: inactive | Potency [7]: inactive
